Only some compounds are listed: those with a hit (about 17% of all), similar ones and a draw of the others.
TDP1 cell CPT – DT40-hTDP1 cell growth loss with CPT. AID 686979. 420,000 tested, 12% active. Potency, µM (titrated, usually from 46.2 µM), without a hit: at the top dose activity change, negative = growth inhibition, most hits filed as inhibitors. chicken DT40 Tdp1-/-;hTDP1 cells + 20 nM CPT, ATP luminescence, 48 h; note: % is set by controls: 0 for no effect and ±100 for the full control effect; nearly all actives have a fitted effect of over 55% in size
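Chicken DT40 Tdp1-/- cells stably complemented with human TDP1 were seeded at 400 cells/well in medium containing 20 nM camptothecin, exposed to pin-transferred compounds, and grown at 37 °C for at least 48 hr. Viability was read as ATP luminescence.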
TDP1 cell noCPT – qHTS for Inhibitors of human tyrosyl-DNA phosphodiesterase 1 (TDP1): qHTS in cells in absence of CPT. DT40 Tdp1-/- hTDP1 cells, no CPT, ATP luminescence, 48 h. Potency, µM (titrated, usually from 46.2 µM), without a hit: top-dose activity change, negative = growth inhibition, hits mostly inhibitors. 420,000 tested, 15% active; note: % is set by controls: 0 for no effect and ±100 for the full control effect; nearly all actives have a fitted effect of over 55% in size
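DT40 Tdp1-/-;hTDP1 cells, no CPT (DMSO vehicle only), 400 cells/well; compounds pin-transferred; ≥48 hr, 37 °C; CellTiter-Glo 30 min RT dark, luminescence read.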
HT1080 IDH1KD tx – kills HT-1080 cells with IDH1 knockdown; AID 686971; Potency, µM (titrated, usually from 46.1 µM), for inactives: at the top dose activity, negative = toxicity, actives largely listed as cytotoxic; HT-1080 IDH1 knockdown viability, ATP luminescence, 48 h; 360,000 tested, 2% active;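 note: 0% = DMSO wells and -100% = cell-free medium wells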
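Cytotoxicity counter-line: IDH1KD HT-1080, 48 h, CellTiter-Glo. Curves classed by r2, magnitude and activity.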
HT1080NT lethal – kills 2HG-producing HT-1080-NT fibrosarcoma cells. Potency, µM (highest dose often 46.1 µM), without a hit: at the top dose activity, negative = less viability, hits mostly cytotoxic. 360,000 tested, 1.6% active. AID 686970. HT-1080-NT fibrosarcoma viability, CellTiter-Glo ATP luminescence, 48 h;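 note: NT is the 2HG producing partner of a matched IDH1 knockdown line; 0% = DMSO-treated cells and -100% = media-only wells without cells; nearly all actives have a fitted effect of over 55% in size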
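Fibrosarcoma NT cells, 750 per well in 5% FBS RPMI, were exposed to compound for 48 hours. Viability: CellTiter-Glo luminescence.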
TGFb SMAD3 inh – TGF-b pathway inhibition | HepG2 CAGA-GFP TGF-b/SMAD3 reporter, GFP fluorescence, 18 h; TGF-beta stimulated, 500 pg/mL final | Potency, µM (series often up to 46.1 µM), without a hit: at the top dose activity, negative = inhibition, most hits filed as inhibitors | 410,000 tested, 1.2% active | AID 588855; note: % is set by controls: 0 for no effect and ±100 for the full control effect; nearly all actives have a fitted effect of over 65% in size
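Cell-based qHTS in HEPG2 carrying a CAGA-GFP Smad reporter; compounds added before 500 pg/mL final TGF-beta, 18 h incubation at 37 degrees C, GFP fluorescence quantified per cell by imaging cytometry.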
HepG2 tox – counter-screen for TGF-b inhibitors: cytotoxicity in HepG2 cells | HepG2 CAGA-GFP viability, ATP luminescence, 18 h | AID 588856 | Potency, µM (titrated, usually from 46.1 µM), for inactives: top-dose activity change, negative = cytotoxicity, most hits filed as cytotoxic | 410,000 tested, 0.76% active
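CellTiter-Glo luminescence gave cytotoxicity after 18 hours at 37 degrees C. The cells were HepG2 CAGA-GFP in 1% FBS DMEM, stimulated with 500 pg/mL TGF-beta after compound addition. %Activity was normalised to no-cell wells (complete cell-killing) and DMSO (no toxicity), and curves were fitted and classified.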
The depositor's hits bear a star; ? = inconclusive; · = not tested or not shown; ! = not active in a repeat; [ ] = remark or other dose. Calls come from the whole dose curve; as a rule, active = well fitted curve in the direction sought with a large enough effect; inconclusive = small, poorly fitted or top-dose-only effect, or another doubt; inactive = no such curve, though single readings can be large; an effect the other way counts as inactive or inconclusive. Potency is the fitted concentration of half-maximal effect.

SMILES	TDP1 cell CPT	TDP1 cell noCPT	HT1080 IDH1KD tx	HT1080NT lethal	TGFb SMAD3 inh	HepG2 tox
COc1ccc(-c2[nH]ncc2CN2CCN(c3ccc(F)cc3)CC2)cc1	-18.7%	-37.2%	0.1%	-15.5%	?	-31.5%
CCc1ccc(/C=C2/Sc3ccccc3N(CC(=O)NCCCN3CCOCC3)C2=O)cc1	?	20.6µM*	-0.4%	7.5%	?	17.8µM*
COCOCCn1cc(CN2CCS(=O)(=O)N(Cc3ccc(-c4ccc(OC)cc4)cc3)C(C(C)C)C2=O)nn1 (stereo not drawn)	14.6µM*	16.4µM*	-6.1%	-4.9%	-0.4%	-20.2%
c1ccc(-c2nc3ccccc3[nH]2)cc1	?	-17.7%	-8.4%	-16.0%	-6.3%	-19.8%
Cc1ccc(S(=O)(=O)N2CCC(=O)N([C@H](COCc3ccc(Cl)cc3)Cc3ccccc3)CC2)cc1	?	?	-4.4%	3.2%	·	·
CCC(Oc1ccc(C)cc1)C(=O)Nc1ccccc1C(=O)N1CCOCC1 (stereo not drawn)	1.9%	-13.3%	3.1%	0.8%	0.3%	0.0%
COc1cc(N/C(N)=N/c2nc(C)cc(C)n2)c(OC)cc1Cl	14.6µM*	18.4µM*	-12.5%	-18.0%	-13.6%	-35.8%
CC(C)Cn1c(N)c(C(=O)COC(=O)c2ccncc2)c(=O)n(C)c1=O	-20.9%	?	-1.1%	0.0%	0.3%	-34.1%
Cc1ccc(Cl)cc1NC(=O)Cn1nnc2sc3c(c2c1=O)CCC(C(C)(C)C)C3 (stereo not drawn)	7.31µM*	4.11µM*	·	·	0.6%	-2.2%
COc1ccc(C(CNC(=O)C(C)Oc2ccc(Br)cc2)N2CCCCC2)cc1 (stereo not drawn)	18.4µM*	20.6µM*	-8.3%	4.3%[9.24 µM]	-27.1%	-29.6%
CCCCn1c(N)c(N(CC(C)C)C(=O)CN2C(=O)NC3(CCC(C(C)(C)CC)CC3)C2=O)c(=O)[nH]c1=O (stereo not drawn)	-15.9%	-24.0%	-12.7%	2.1%	0.5%	3.9%
CCCc1cc2nnc(SCC(=O)N(C)C3CCCCC3)n2c(N)n1	1.1%	-12.5%	18.6%	13.7%	-2.6%	-1.5%
CS(=O)(=O)N(CC(=O)N1CCC(C(N)=O)CC1)Cc1ccc(Cl)c(Cl)c1	-0.3%	?	4.5%	9.3%	1.3%	-13.7%
Cc1ccc(S(=O)(=O)N2CCC(=O)N(C(COCc3ccccc3)Cc3ccccc3)CC2)cc1 (stereo not drawn)	?	11.6µM*	-0.2%	-3.8%	-16.4%	-37.4%
COc1ccc(N2CCN(C(=O)c3cc4c(=O)n(Cc5cccnc5)ccc4nc3C)CC2)cc1	-24.8%	-27.6%	·	·	-7.4%	-12.5%
COC(=O)c1nccc2c1[nH]c1ccccc12	?	23.1µM*	0.2%	7.7%	-1.0%	-22.8%
COc1ccccc1NC(=O)c1ccc(S(=O)(=O)N2CCCC2)cc1	-1.8%	-26.4%	8.9%	-1.7%	3.4%	-10.9%
O=C(CCl)N(C1CCCC1)C1CCS(=O)(=O)C1 (stereo not drawn)	18.4µM*	14.6µM*	?	?	?	-43.1%
COc1ccc2ncccc2c1Cc1c(OC)ccc2ncccc12	14.6µM*	13µM*	-11.2%	0.0%	10.6%	-12.5%
CCOC(=O)c1ccc2nc(C(F)(F)F)[nH]c(=O)c2c1	16.4µM*	7.31µM*	-2.2%	-0.8%	0.0%	14.3%
COc1ccc(-c2nc(SCC(=O)Nc3ccc4c(c3)OCCO4)c(-c3ccccc3)[nH]2)cc1	?	23.1µM*	·	·	?	-22.2%
COc1ccc(-n2nnnc2C(c2cccc(OC)c2OC)N2CCN(C/C=C/c3ccccc3)CC2)cc1 (stereo not drawn)	23.1µM*	18.4µM*	?	?	?	-6.4%
CCCCCCCCCCCCN1[C@@H](CC(C)=O)c2cc(F)ccc2S1(=O)=O	?	?	8.2%	13.3%	-23.4%	-62.2%
COc1cccc(CNCc2cccn2-c2nnc(N3CCN(c4ccccc4)CC3)s2)c1	?	?	·	·	?	-29.1%
COCOCCn1cc(CN2CCS(=O)(=O)N(Cc3ccc(-c4ccccc4)cc3)C(C(C)C)C2=O)nn1 (stereo not drawn)	?	23.1µM*	-7.5%	-0.7%	-17.6%	-7.4%
SMILES	TDP1 cell CPT	TDP1 cell noCPT	HT1080 IDH1KD tx	HT1080NT lethal	TGFb SMAD3 inh	HepG2 tox
OC[C@H]1OC(O)[C@H](O)[C@@H]1O (stereo partly drawn)	10.2%	12.1%	13.8%	?	-0.6%	-5.1%
CCCCCC(=O)N1C[C@@H](O)[C@H](n2cc(COC(=O)c3ccccc3)nn2)C[C@@H]1c1ccc(C)cc1	-3.5%	4.6%	-5.4%	-9.4%	-2.0%	-22.6%
ClC(Cl)c1nnc(-c2ccccc2)c(-c2c[nH]c3ccccc23)n1	3.66µM*	?	0.0%	4.4%	12.6µM*	-57.1%
CC(=O)N1CCN(Cc2nc3ccc(Cl)cc3n2CCO)CC1	-6.1%	0.1%	-3.2%	-0.1%	16.6%	-18.6%
CCCN(CCC)CC(O)Cn1cc(/C=C/C(=O)c2ccc(OC)cc2)c2ccccc21 (stereo not drawn)	?	5.17µM*	·	·	·	-101.2%
COc1ccc(OCC2c3cc(OC)c(OC)cc3CCN2C(=O)C(C)C)cc1 (stereo not drawn)	?	23.1µM*	-16.6%	-2.7%	-5.8%	-2.2%
CC[N+]1(CC(=O)c2cccs2)CCCCC1	?	?	·	·	-8.7%	-27.6%
COc1cccc(NC(=O)CN(C)C(=O)c2cc(-c3ccc(C)o3)nc3ccccc23)c1	?	20.6µM*	-14.2%	-23.3%	5.3%	-13.9%
O=C(N[C@@H](Cc1ccccc1)C(=O)OCc1ccccc1)c1nc[nH]c1C(=O)N1CCN(c2ccccc2)CC1	?	?	1.0%	-2.7%	?	-52.8%
CCOCc1nnc(NC(=O)C2CC(=O)N(CCc3ccc(F)cc3)C2)s1 (stereo not drawn)	1.8%	-12.9%	6.1%	6.9%	6.0%	13.0%
COc1ccc(Nc2nc(-c3ccccc3O)nc3ccccc23)cc1	?	18.4µM*	?	?	?	-51.3%
COc1cccc(CNC(=O)CSc2nc(=O)[nH]c3c2CCCC3)c1	9.3%	-4.8%	·	·	-3.6%	3.0%
Cn1c(=O)c(C(=O)c2ccc(S(C)(=O)=O)c(Cl)c2Cl)c(O)c2ccccc21	?	?	0.8%	1.5%	16.8%	-36.8%
CCN(CC)C(=O)CSc1nc2cc3c(cc2c(=O)n1Cc1ccc(C(=O)NCCc2ccc(OC)c(OC)c2)cc1)OCO3	13µM*	20.6µM*	·	·	-1.8%	0.6%
CN(Cc1cccc2cnccc12)C(=O)c1cc(COc2ccc(F)cc2F)on1	?	?	-13.5%	3.8%	-17.1%	-38.7%
COc1cc(/C=C/C(=O)OC(C)C(=O)c2ccccc2)cc(OC)c1OC (stereo not drawn)	20.6µM*	14.6µM*	13.4%	-1.7%	-0.3%	9.2%
CN(C)S(=O)(=O)c1ccc(N2CCCC2)c(C(=O)NCC(=O)Nc2ccc(F)c(F)c2)c1	-18.8%	-27.3%	-1.4%	-4.8%	-10.3%	3.6%
Oc1[nH]c2ccccc2c1N=NC(=S)NCC1CCCO1 (stereo not drawn)	?	?	-5.0%	0.7%	-9.0%	-8.9%

Bioassay records as filed in PubChem.
